Screening data: PubChem BioAssay, National Center for Advancing Translational Sciences (NCATS)
This is a sample that favours compounds with a hit; in the whole collection about 21% have one here.
Sm TGR block: inhibitors of Schistosoma mansoni thioredoxin glutathione reductase; purified TGR, DTNB reduction, TNB absorbance 405 nm; Potency, µM (series often up to 114 µM), hits mostly inhibitors; hit rate 3% among 360,000; further: nearly all actives have a fitted effect of over 60% in size
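TGR 20 nM + NADPH 100 uM (dispensed conc.), cpd preinc 15 min RT; start with NADPH (500 uM addition) then DTNB (15 mM addition). Kinetic TNB absorbance, 405 nm filter. Four-parameter Hill fit across titration.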
CHX counter: counter-screen for Shiga toxin inhibitors: cycloheximide protein synthesis inhibition | cell reporter, cycloheximide protein synthesis inhibition counterscreen | hit rate 12% among 300,000 | max response, %; in the data active means max response mostly above about 13%, no sharp cut-off; inactive means mostly below about 14%; further: read at 38.3 µM for the half of the compounds with a filed dose
Shiga inhibitor: blocks Shiga toxin action in Vero cells | Vero cells, Shiga toxin protein synthesis inhibition reporter | inhibition, % at 38.7 µM | hit rate 9.2% among 290,000 | AID 2315; in the data active means inhibition mostly above about 28%, no sharp cut-off; inactive means mostly below about 43%
Pf growth 96h: P. falciparum growth inhibition at 96 hour, primary screen for plastid delayed-death inhibitors | P. falciparum luciferase reporter growth, 96 h | Potency, µM (titrated, usually from 28.7 µM), most hits filed as inhibitors | hit rate 6.9% among 320,000 | AID 504834
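Luminescence readout: decreased luciferase signal marks inhibited growth of reporter-expressing P. falciparum in infected red cells (2% hematocrit, 0.05% parasitemia final), exposed to compound two generations (96 h, 37 C, 5% CO2).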
NS1 function inh: influenza NS1 inhibition; Potency, µM (top dose mostly 46.1 µM); hit rate 0.4% among 270,000; calls by dose curve; further: actives are rising curves; nearly all actives have a fitted effect of over 50% in size
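Recovery from NS1-induced slow growth read by OD600 in budding yeast switched to galactose assay medium (pH 6.0, -URA) at 1:100 dilution. Compound 23 nl per well; the matching strain lacking NS1 serves as control.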
Pf growth 48h: inhibits P. falciparum growth in the first generation, 48 h; P. falciparum luciferase growth in erythrocytes, 48 h; Potency, µM (titrated, usually from 28.7 µM), most hits filed as inhibitors; hit rate 5.9% among 310,000; AID 504832
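Luminescence readout; reporter = integrated firefly luciferase in P. falciparum. RBC culture at 2% hematocrit, 0.1% parasitemia final, 37 C/5% CO2; decreased signal taken as growth inhibition.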
Each line names hits and unclear results; the compound was inactive in the other large screens. Unless noted, the call rests on the fitted dose curve; in most records, active means well fitted curve in the direction sought with a large enough effect; inconclusive means small, poorly fitted or top-dose-only effect, or another doubt; inactive means no such curve, though single readings can be large; an effect the other way counts as inactive or inconclusive.

CCOc1ccc(/C=N/Nc2nc(N3CCCC3)nc(N3CCCC3)n2)cc1OC	Pf growth 96h inconclusive, Pf growth 48h 10.4µM
COc1ccc([C@H]2CC(=O)C=C(C#CC(C)(C)C)C2)cc1	Pf growth 96h inconclusive, Pf growth 48h inconclusive (no result: CHX counter, Shiga inhibitor, NS1 function inh)
Cn1nc(C(=O)Nc2nc(-c3ccccn3)cs2)c2ccccc2c1=O	Pf growth 96h 3.3µM, Pf growth 48h 4.1µM (no result: CHX counter, Shiga inhibitor, NS1 function inh)
CC(=O)c1cccc(NC(=O)CCn2c(=S)oc3ccccc32)c1	none
Cc1cccc(C)c1NC(=O)C(=O)NCC(c1ccc2c(c1)OCO2)N1CCOCC1 (configuration not stated)	none (no result: CHX counter, Shiga inhibitor, Pf growth 96h, NS1 function inh, Pf growth 48h)
CCN(C(=O)CN1C(=O)NC(c2ccccc2)(c2ccc(C)c(C)c2)C1=O)C1CCS(=O)(=O)C1 (configuration not stated)	Pf growth 96h 13µM, Pf growth 48h inconclusive (no result: CHX counter, Shiga inhibitor, NS1 function inh)
NC(=O)C1CCN(c2nc(-c3ccccc3[N+](=O)[O-])cs2)CC1	none (no result: Sm TGR block, CHX counter, Shiga inhibitor, NS1 function inh)
O=C(Nc1ccc2c(c1)OCO2)NC1(C(F)(F)F)Oc2ccccc2O1	Sm TGR block 35µM (no result: Pf growth 48h)
O=c1c2ccccc2nc(-c2ccccc2)n1/N=C/c1ccc([N+](=O)[O-])cc1	none
O=C1c2ccccc2NC2(CCCCC2)N1N=C1CCCCC1	CHX counter 60.0, Shiga inhibitor 44.2, Pf growth 96h inconclusive
O=C(Nc1ccc2c(c1)OCO2)c1noc2c1CCCC2	CHX counter 33.5, Shiga inhibitor 52.7
COc1ccc(CC(=O)Nc2ccc(C(N)=O)cc2)cc1	NS1 function inh inconclusive
Cc1ccc2nc(C3CCCCC3)[nH]c2c1	CHX counter 38, Shiga inhibitor 42, Pf growth 96h inconclusive
CC(=O)c1ccc(NC(=O)c2noc3c2CCCCC3)cc1	CHX counter 39.9, Shiga inhibitor 44.1
CC1Cc2cc(/C(O)=C3\C(=O)C(=O)N(CCN(C)C)C3c3ccccc3F)ccc2O1 (configuration not stated)	CHX counter 18, Shiga inhibitor 77
COc1ccccc1CNC(=O)c1ccc(CS(=O)(=O)c2c(Cl)cccc2Cl)o1	none (no result: CHX counter, Shiga inhibitor, Pf growth 96h, NS1 function inh, Pf growth 48h)
Cc1ccc(C)c(S(=O)(=O)N2CCN(C(=O)c3ccccn3)CC2)c1	Sm TGR block inconclusive (no result: CHX counter, Shiga inhibitor, NS1 function inh)
C=CCn1c2ccccc2c(=O)c2cc(C#Cc3cc(OC)cc(OC)c3)ccc21	Pf growth 96h inconclusive, Pf growth 48h 12µM (no result: CHX counter, Shiga inhibitor, NS1 function inh)
O=C(Nc1ccc(NC(=O)C2CC2)cn1)c1ccccc1	CHX counter 26, Shiga inhibitor 43
CCc1ccccc1NC(=O)c1cc2nc(-c3ccc(OC)c(OC)c3)cc(C(F)(F)F)n2n1	none (no result: CHX counter, Shiga inhibitor, Pf growth 96h, NS1 function inh, Pf growth 48h)
COc1ccc(OCCSc2n[nH]c(N)n2)cc1	CHX counter 31 (no result: Pf growth 96h)
Cc1ccc(C(=O)Nc2ccccc2C(=O)NCc2cccnc2)cc1	Pf growth 96h 10µM, Pf growth 48h inconclusive
NC(=S)Nc1cc2ccccc2c2ccccc12	Pf growth 96h inconclusive
O=c1ccc2cc3c4c(c2o1)CCCN4CCC3	Sm TGR block 50µM, Pf growth 48h inconclusive
Cc1nn(CC(=O)N2CCN(c3cccc(Cl)c3)CC2)c(=O)c2c1sc1ccccc12	none (no result: CHX counter, Shiga inhibitor, Pf growth 96h, NS1 function inh, Pf growth 48h)
Cc1ccnc(NC(=O)c2cccc(S(=O)(=O)NCc3ccccc3)c2)c1	Pf growth 48h inconclusive (no result: CHX counter, Shiga inhibitor, NS1 function inh)
C[C@H](NC(=O)c1ccco1)C(=O)NCc1cccs1	none (no result: CHX counter, Shiga inhibitor, NS1 function inh)
COc1ccccc1-n1c(CNC(=O)c2ccc(S(=O)(=O)N3CCCCC3)cc2)n[nH]c1=S	none
O=[N+]([O-])CC(=Nc1ccc(F)cc1)N/N=C\c1oc(O)c2ccccc12	Sm TGR block 11µM
COC(=O)c1ccc(OCC(O)Cn2nnc3ccccc32)cc1 (configuration not stated)	Pf growth 96h inconclusive
CC(C)C(=O)Nc1ccc(NC(=O)c2ccco2)cn1	CHX counter 23, Pf growth 96h inconclusive
Cc1ccc(CNC(=O)CCn2cnc3ccccc3c2=O)cc1	none (no result: CHX counter, Shiga inhibitor, Pf growth 96h, NS1 function inh, Pf growth 48h)
COCCN1C=C2C(=O)C(C)(OC(=O)C3CCCC3)C(=O)C(c3ccccc3)=C2C=C1CCCC(=O)OC (configuration not stated)	Sm TGR block 14.1µM, Pf growth 96h inconclusive
Clc1ccc(-n2nnc(-c3cccnc3Cl)n2)cc1Cl	CHX counter 35, Shiga inhibitor 54
CCOc1ccc(OC(=O)c2c(-c3ccccc3Cl)noc2C)cc1	none (no result: CHX counter, Shiga inhibitor, Pf growth 96h, NS1 function inh, Pf growth 48h)
COc1ccccc1N=c1sc2ccccc2n1C	CHX counter 13 (no result: Pf growth 96h)
O=C(NC1CC1)C1CCN(C2CCN(C(=O)c3c(F)cccc3Cl)CC2)CC1	none
CCN1CCc2c(sc(NC(=O)Cc3ccccc3)c2C(N)=O)C1	Pf growth 96h inconclusive
O=C(O)C1C(C(=O)O)C(C(=O)O)C1C(=O)O (configuration not stated)	none (no result: Sm TGR block, CHX counter, Shiga inhibitor, Pf growth 96h, Pf growth 48h)
Cc1ccc(/C=C/C(=O)c2ccccc(=O)c2O)cc1C	Sm TGR block 31.6µM, CHX counter 50.7, Shiga inhibitor 76.9, Pf growth 96h 9.28µM, Pf growth 48h 8.28µM
